# Screening results deposited in PubChem BioAssay by National Center for Advancing Translational Sciences (NCATS).
# A selection: hits, their analogues and other compounds. The true share with any hit is near 7.4%.
# FLuc counter – qHTS profiling assay for firefly luciferase inhibitor/activator using purifed enzyme and Km concentrations of substrates (counterscreen for miR-21 project). 360,000 tested, 6.9% active. Potency, µM (highest dose often 57.5 µM), for the others: at the highest dose activity change, negative = inhibition, most hits filed as inhibitors. Luciferin 4-monooxygenase (Photinus pyralis), P08659. purified FLuc, Km substrates, luminescence inhibition;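 note: plate controls were vehicle for no effect and reference inhibitor for full effect; nearly all actives have a fitted effect of over 55% in size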
# Target sequence (P08659 whole entry, looked up): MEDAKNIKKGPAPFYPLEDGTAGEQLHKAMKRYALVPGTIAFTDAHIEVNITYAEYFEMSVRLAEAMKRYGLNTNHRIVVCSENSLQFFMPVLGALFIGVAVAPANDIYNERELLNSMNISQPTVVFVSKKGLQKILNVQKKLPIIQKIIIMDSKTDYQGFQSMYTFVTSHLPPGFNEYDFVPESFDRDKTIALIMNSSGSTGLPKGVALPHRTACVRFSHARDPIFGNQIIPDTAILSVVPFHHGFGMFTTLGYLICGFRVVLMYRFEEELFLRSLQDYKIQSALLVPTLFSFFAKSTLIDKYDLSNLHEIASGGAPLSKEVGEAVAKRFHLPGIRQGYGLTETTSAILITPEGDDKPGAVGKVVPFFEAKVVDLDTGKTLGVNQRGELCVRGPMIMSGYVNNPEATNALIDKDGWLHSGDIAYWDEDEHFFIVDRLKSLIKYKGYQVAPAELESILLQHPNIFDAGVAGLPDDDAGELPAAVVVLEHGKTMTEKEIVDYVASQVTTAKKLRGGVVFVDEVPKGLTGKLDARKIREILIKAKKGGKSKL
#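 Purified P. pyralis luciferase (10nM final) with 10uM D-luciferin and 10uM ATP (Km levels) in 50mM Tris acetate pH 7.5, 10mM Mg acetate, 0.01% Tween-20, 0.05% BSA; qHTS 6-point titration, ~60 µM downward; luminescence read.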
# NPC1 prom act – qHTS Assay for NPC1 Promoter Activators; Huh7 NPC1 promoter luciferase reporter, 24 h; Potency, µM (series often up to 9.22 µM), without a hit: top-dose activation, actives largely listed as activators; 320,000 tested, 2.4% active; note: % of control where 0% means no effect; nearly all actives have a fitted effect of over 60% in size
#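 Stable NPC1-promoter luciferase Huh7 line; cpd (DMSO) 24 h, 37 °C, 5% CO2; Amplite luciferase reagent 10 min RT; luminescence readout. qHTS format.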
# SMN2 splice enh – qHTS Assay for Enhancers of SMN2 Splice Variant Expression; Potency, µM (highest dose often 46.1 µM), for inactives: at the highest dose activity change, positive = activation, actives largely listed as activators; 210,000 tested, 2.8% active; HEK293 SMN2-luciferase splicing reporter, luminescence, 30-36 h; AID 1458, 2008; note: % of control where 0% means no effect; nearly all actives have a fitted effect of over 55% in size
#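 HEK293 cells carry an SMN2 minigene-luciferase reporter in which exon 7 inclusion puts luciferase in frame. Cells were seeded at 2000 cells/well, attached for 10-12 hours, then exposed to compounds for 30-36 hours at 37C before ONE-Glo luminescence.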
# Rab9 promoter act – qHTS Assay for Rab9 Promoter Activators. Huh7 Rab9 promoter-luciferase reporter, luminescence, 24 h. Potency, µM (top dose mostly 9.22 µM), without a hit: at the highest dose activation, negative = inhibition, most hits filed as activators. 320,000 tested, 2.8% active. AID 485297, 2010; note: % of control where 0% means no effect; nearly all actives have a fitted effect of over 60% in size
#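 Rab9 promoter-driven luciferase in stably transfected Huh7 cells; 1500 cells/well rested 2 h, exposed to compound in DMSO for 24 h at 37 °C, 5% CO2. Luminescence read 10 min after adding luciferase reagent at ambient temperature.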
# ELG1 genotoxic – qHTS screen for small molecules that induce genotoxicity in human embryonic kidney (HEK293T) cells expressing luciferase-tagged ELG1 | AID 504466, 2011 | Potency, µM (doses to about 46 µM), for the others: at the highest dose activity change, positive = activation, usual class: activators | HEK293T ELG1-luciferase reporter, luminescence, 16 h | 330,000 tested, 1.3% active; note: % of control where 0% means no effect; nearly all actives have a fitted effect of over 60% in size
#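 Quantitative HTS format in 1536-well plates. HEK293T ELG1-luciferase reporter cells receive test compound and are incubated 16 hr at 37 °C, 5% CO2; ONE-Glo added, 30 min room temperature, then luminescence read.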
# * hit, by the source's call; ? = inconclusive; . = not tested or not shown; [ ] = remark or other dose. Calls come from the whole dose curve; as a rule, active = well fitted curve in the direction sought with a large enough effect; inconclusive = small, poorly fitted or top-dose-only effect, or another doubt; inactive = no such curve, though single readings can be large; an effect the other way counts as inactive or inconclusive. Potency is the fitted concentration of half-maximal effect.
SMILES,FLuc counter,NPC1 prom act,SMN2 splice enh,Rab9 promoter act,ELG1 genotoxic
CCOC(=O)C1=CN(Cc2ccco2)S(=O)(=O)N(C)C1c1ccc2ccccc2c1 (stereo not given),.,.,.,.,-1%
Cc1ccnc(NC(=O)c2cccc(S(=O)(=O)N3CCOCC3)c2)c1,17µM*,0%,.,13%,?
CCNC(=O)CN(Cc1ccccc1)S(=O)(=O)c1ccccc1,8%,0%,0%,0%,23µM*
CC1=C2C(=CO[C@H](C)[C@H]2C)C(=O)C(C(=O)O)=C1O,.,.,-2%,.,.
Cc1ccc(-c2noc(CN3CCCCC3)n2)cc1,19µM*,?,?,?,13µM*
O=C(COc1ccc2ccccc2c1)NCCNC(=O)COc1ccc2ccccc2c1,10%,-1%,-1%,-1%,-8%
COc1ccc(-c2nc(CCl)cs2)cc1OC,?,-2%,-5%,12%,22%
CC(C)(C)c1ccc(-c2noc(-c3ccc4c(c3)CCO4)n2)cc1,8.5µM*,?,.,26%,?
Cc1nn(-c2ccccc2)c(C)c1/C=N/NC(=O)c1cc(C(C)(C)C)[nH]n1,?,-1%,?,-3%,-1%
CN1/C(=C\C(=O)c2cccnc2)Sc2ccccc21,9.5µM*,2.5µM*,14µM*,2.2µM*,?
O=C(CCC(=O)c1ccc(Cl)cc1)OCc1nc2ccsc2c(=O)[nH]1,2%,1%,.,-6%,3%
Cc1ccc(NC(=O)c2cnccn2)c(Br)c1,21µM*,?,.,?,?
CCc1ccc(C(=O)/C=C2\Sc3ccccc3NC2=O)cc1,13µM*,-1%,.,-5%,11%
CC(C)(C)C(=O)Nc1ccc(C(=O)NCc2cccnc2)cc1,?,.,3%,.,.
COc1ccc(-n2nc([N+](=O)[O-])c(=NCc3cccnc3)n2O)cc1,?,3.5µM*,26%,2.8µM*,?
CCc1ccc(C(=O)NC2CCCCC2)s1,12µM*,2.5µM*,13µM*,2.2µM*,39%
COc1ccccc1N=Nc1ccc(O)c2ncccc12,6.7µM*,-35%,.,-22%,?
CCc1nn(CC(=O)NCCCN(CC(C)C)CC(C)C)c(=O)c2cc3sc(C)cc3n12,-2%,.,13%,.,.
O=C(Nc1ccc(F)cc1)Nc1csc2ccccc12,24µM*,24%,.,21%,-6%
Clc1ccc(OCc2cnc(Cl)s2)cc1,15µM*,-2%,-4%,11%,8%
O=C(Nc1ccc(-c2csnn2)cc1)C1CC1,-24%,-5%,.,14%,4%
CCCCn1c(N)c(N(CC(C)C)C(=O)CSCc2cccc(C)c2)c(=O)[nH]c1=O,1%,7%,.,-3%,-2%
COCCCN1C(=O)c2ccc(C(=O)Nc3cccc(OC)c3)cc2C1=O,11µM*,-1%,-8%,8%,?
N#C/C(=C(/O)COc1ccccc1)c1nc2ccccc2s1,19µM*,-1%,2%,-1%,-6%
Cc1ccc(NC(=O)CSc2ncn[nH]2)c([N+](=O)[O-])c1,.,.,.,.,6%
SMILES,FLuc counter,NPC1 prom act,SMN2 splice enh,Rab9 promoter act,ELG1 genotoxic
CCN(c1ccc(OC)cc1)S(=O)(=O)c1nnc(NC(=O)C2CCCCC2)s1,1%,-2%,.,-2%,2%
Cc1ccc(CNC(=O)CCSCc2ccccc2F)cc1,?,-6%,.,-5%,0%
N/C(=N\OC(=O)COc1ccc(Cl)cc1Cl)c1cccnc1,6µM*,25%,?,4%,?
COc1ccc(OC(=O)c2ccncc2)cc1,-20%,-5%,-1%,-4%,6%
Brc1cccc(OCCSc2ncccn2)c1,?,0%,26%,?,12%
O=C(O)C1CC(C2CCCCN2)CN2CCCCC12 (stereo not given),.,.,8%,.,.
O=C(CSc1nc2c([nH]c3ccccc32)c(=O)n1-c1ccc(Cl)cc1)NCc1ccccc1,-1%,.,.,.,.
CSc1ccccc1NC(=O)CN1CCN(S(=O)(=O)c2ccccc2[N+](=O)[O-])CC1,2%,-1%,.,-15%,1%
Cc1cc(C)c(OCC(=O)OCC(=O)N2c3ccccc3CC2C)c(C)c1 (stereo not given),0%,-3%,.,1%,1%
COCCn1c(C)cc(C(=O)COC(=O)c2[nH]c(C)c(C(C)=O)c2C)c1C,-17%,-2%,.,-5%,-2%
Cc1cnc(C(=O)OCC(=O)Nc2c(Cl)cc(Cl)cc2Cl)cn1,-4%,0%,.,-3%,1%
CCOc1cccc(C(=O)Nc2cccc(C(C)=O)c2)c1,?,6%,?,22%,0%
CCOc1ccccc1NS(=O)(=O)c1c(C)noc1C,-3%,3%,28%,2%,23µM*
O=C(CN1CCCCC1)Nc1ccc(N2CCCCCC2)cc1,-18%,-2%,-5%,1%,0%
COC(=O)c1cccc(NC(=O)c2cccc(OC)c2)c1,12µM*,.,?,.,.
COc1cccc(-c2cc(C(=O)Nc3cc(Cl)ccc3O)on2)c1,-16%,.,.,.,.
N#C/C(C(=O)c1ccccc1)=C1/CCCN1,-1%,0%,.,7%,5%
O=C(N/N=C/c1c[nH]c2ccccc12)c1ccn(Cc2ccc(Cl)cc2Cl)n1,?,-6%,-7%,-2%,-12%
C=CCn1c(/N=C/c2ccc3c(c2)OCO3)nc2ccccc21,6.7µM*,0%,10%,-2%,1%
COc1cc(OC)c(NC(=O)CCCn2nc(C)c3sc4ccccc4c3c2=O)cc1Cl,13µM*,.,.,.,.
CCOc1ccc(CCNC(=O)c2ccc3c(=O)[nH]c4c(C(=O)NC(C)C)sc(=S)n4c3c2)cc1,17µM*,2%,.,0%,-13%
Cc1ccc(OCC(=O)c2cc(C)n(C3CC3)c2C)c([N+](=O)[O-])n1,-18%,14%,-8%,2%,12%
O=S(=O)(NCCc1nnc2ccc(SCc3ccccc3Cl)nn12)c1ccccc1,-14%,.,.,.,.
Cc1sc2nc3ccc(N4CCCCC4)nn3c(=O)c2c1C,8.5µM*,?,-17%,?,-1%
CCn1nnc(NC(=O)c2ccc(C(C)(C)C)cc2)n1,3.4µM*,2.2µM*,.,1.3µM*,?
SMILES,FLuc counter,NPC1 prom act,SMN2 splice enh,Rab9 promoter act,ELG1 genotoxic
CCCCc1nc2c(c3c1C[C@H](C)OC3)CN(S(=O)(=O)c1ccccc1C(=O)OC)CC2,.,.,2%[9.22 µM],.,.
Cc1ccc2nc(-c3cc(N)cc(N)c3)oc2c1,0.38µM*,?,?,?,7%
CCCC[n+]1ccc(-c2nc3ccc([N+](=O)[O-])cc3[nH]2)cc1,?,22%,11µM*,?,9%
CC(=O)N(/N=C1\Sc2ccccc2C1=O)c1cccc(C)c1,11µM*,?,5.6µM*,14%,?
CCOC(=O)C1=C(C(F)(F)F)Nc2ncnn2C1c1cc(OC)ccc1OC (stereo not given),0%,-3%,?,-3%,2%
CCC1(C)Cc2ccccc2-c2[nH][nH]c(=O)c21 (stereo not given),?,-3%,.,5%,-10%
Cc1ccc2onc(CC(=O)N(C)c3ccccc3)c2c1,4.8µM*,.,.,.,.
